Data: PubChem BioAssay (NCATS)
Inconclusive results are not listed. Activity calls are given as the source filed them. Unless noted, the call rests on the fitted dose curve; in most records, active means well fitted curve in the direction sought with a large enough effect; inconclusive means small, poorly fitted or top-dose-only effect, or another doubt; inactive means no such curve, though single readings can be large; an effect the other way counts as inactive or inconclusive.

What was measured:
[1] = target: Cytochrome P450 3A4 (Homo sapiens) (UniProt P08684); experiment: qHTS Assay for Inhibitors and Substrates of Cytochrome P450 3A4 (AID 884); further: series mostly up to about 57 µM; on the % scale 0 is the no-effect control and ±100 the full control effect; nearly all actives have a fitted effect of over 50% in size
In short: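 20 nM human CYP3A4 with 25 uM Luciferin-PPXE (at KM) in 200 mM KPO4, preincubated 10 min with compound; NADPH regeneration started a 60 min RT reaction. Luciferin detected by luminescence, normalized to 57 uM ketoconazole as full inhibition.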

[2] = Confirmation and Secondary Assay for Modulators of Hemoglobin Beta Chain Splicing at IVS2 654 locus (AID 910);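 further: per-well total GFP intensity by laser scanning cytometry after 2-day treatment; % of control where 0% means no effect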
In short: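 HeLa cells stably carrying EGFP interrupted by mutant beta-globin IVS2-654 intron (CMV-driven) were treated with compound for 2 days at 37C; corrected splicing was scored as total peak GFP intensity per well (488 nm excitation, 500-520 nm emission).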

[3] = Confirmation and Secondary Assay for Modulators of Hemoglobin Beta Chain Splicing at IVS2 705 locus (AID 930);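 further: HeLa cells stably expressing the EGFP-705 splicing reporter; GFP fluorescence per well restored by corrected splicing of the IVS2-705 intron in EGFP; series mostly up to about 46 µM; % of control where 0% means no effect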
In short: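 HeLa IVS2-705 EGFP reporter cells, 500/well, compound 2 d at 37C; correct splicing yields fluorescent EGFP. Control: 500 nM antisense PNA. Read-out: total peak GFP intensity.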

[4] = target: Ubiquitin carboxyl-terminal hydrolase 1 (Homo sapiens) (UniProt O94782); experiment: Inhibitors of USP1/UAF1: Pilot qHTS (AID 504865);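 further: rhodamine fluorescence freed from ubiquitin-rhodamine substrate followed over time; top concentration of the series differs between compounds; on the % scale 0 is the no-effect control and ±100 the full control effect; nearly all actives have a fitted effect of over 35% in size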
In short: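 Kinetic fluorescence assay: 1nM USP1/UAF1, 15 min compound preincubation, then 150nM Ub-Rho; 480/540 nm.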

[5] = target: Estrogen receptor (Homo sapiens) (UniProt P03372); experiment: qHTS assay for small molecule antagonists of estrogen receptor alpha signaling (AID 588513; active means well fitted curve in the direction sought with a large enough effect in the signal ratio, with a control signal flat, not every such curve was filed as active; the % refers to the signal ratio; further: on the % scale 0 is the no-effect control and ±100 the full control effect)
In short: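 Cells were plated at 5000/well and incubated 4 h at 37 C. Compounds were added as 1:2 dilution series, duplicates. 17-beta-estradiol (0.5nM final) was added for 18 h before CCF4 detection.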

[6] = target: Estrogen receptor (Homo sapiens) (UniProt P03372); experiment: qHTS assay for small molecule agonists of estrogen receptor alpha signaling (AID 588514; calls by dose curve;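 further: 0% = vehicle only and 100% = reference agonist; nearly all actives have a fitted effect of over 70% in size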)
In short: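 Reporter-gene assay. […] controls beta-lactamase in HEK 293 GripTite cells; after 18 hrs with compound, CCF4 substrate is added for 2 hrs and fluorescence is read.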

[7] = target: Bile acid receptor (Homo sapiens) (UniProt Q96RI1); experiment: qHTS assay for small molecule antagonists of farnesoid X receptor signaling (AID 588526; calls by dose curve; further: on the % scale 0 is the no-effect control and ±100 the full control effect)
In short: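 Concentration-response titrations were fitted to the Hill equation for half-maximal inhibition and maximal response, with data normalised to 50 uM chenodeoxycholic acid and DMSO control wells. Cells: FXR-UAS-bla HEK293T, dialyzed FBS.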

[8] = target: Bile acid receptor (Homo sapiens) (UniProt Q96RI1); experiment: qHTS assay for small molecule agonists of farnesoid X receptor signaling (AID 588527; calls by dose curve;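 further: series mostly up to about 77 µM; 0% = vehicle basal and 100% = reference agonist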); details: HEK293T FXR-UAS-bla, beta-lactamase ratio, 16 h; activation: stronger effect = higher value
In short: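 Quantitative HTS used FXR-UAS-bla HEK293T cells with 16 h compound incubation at 37 C. EC50 values came from concentration-response curves normalized to chenodeoxycholic acid.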

[9] = qHTS assay for small molecule antagonists of peroxisome proliferator-activated receptor delta signaling (AID 588535; active means well fitted inhibition curve with a large enough effect in the signal ratio, with a control signal flat, not every such curve was filed as active; the % refers to the signal ratio;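 on max response: cells co-treated with a PPAR-delta agonist as stimulator during compound exposure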); details: HEK293T PPARd-UAS-bla, beta-lactamase FRET ratio, 18 h; 460 nm channel
In short: (§1)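 GeneBLAzer PPAR-delta-UAS-bla HEK293T cells in medium with 2% charcoal/dextran FBS were preincubated 5 hrs at 37 C, then given compounds, incubated 18 hrs at 37 C, and read by CCF4 beta-lactamase fluorescence; IC50 from Hill fits.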

[10] = target: Peroxisome proliferator-activated receptor delta (Homo sapiens) (UniProt Q03181); experiment: as above
In short: as §1

[11] = target: Peroxisome proliferator-activated receptor gamma (Homo sapiens) (UniProt P37231); experiment: qHTS assay for small molecule antagonists of peroxisome proliferator-activated receptor gamma signaling (AID 588537; active means well fitted inhibition curve with a large enough effect in the signal ratio, with a control signal flat, not every such curve was filed as active; the % refers to the signal ratio;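 further: reporter cells co-stimulated with 50 nM rosiglitazone agonist during compound treatment; % of control where 0% means no effect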)
In short: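 PPAR-gamma-UAS-bla HEK293 cells (3000/well, 1% charcoal/dextran-stripped FBS) were preincubated 6-6.5 h at 37 C, given titrated compounds, then stimulated with 50 nM rosiglitazone for 16 h. Beta-lactamase activity was read with CCF4 dye; IC50 came from Hill fits.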

[12] = target: Vitamin D3 receptor (Homo sapiens) (UniProt P11473); experiment: qHTS assay for small molecule agonists of vitamin D receptor signaling (AID 588543; calls by dose curve;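 further: 0% = DMSO basal and 100% = reference agonist control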)
In short: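 qHTS in agonist mode: compound titrations stimulate a VDR-driven β-lactamase reporter in HEK293T cells over 16 h at 37 °C. Response normalized to 50 nM 1α,25-dihydroxyvitamin D3 = 100%, DMSO = 0%; Hill fitting gives EC50 and maximal response.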

[13] = qHTS assay for small molecule agonists of retinoid X receptor alpha signaling (AID 588544; calls by dose curve; further: potency means the concentration at half of the fitted maximal effect); details: HEK293T RXRa-UAS-bla, beta-lactamase reporter, 18 h; 530 nm emission
[14] = target: Retinoic acid receptor RXR-alpha (Homo sapiens) (UniProt P19793); experiment: as above
[15] = target: Thyroid hormone receptor beta (Homo sapiens) (UniProt P10828); experiment: qHTS assay for small molecule agonists of thyroid hormone receptor beta signaling (AID 588545; calls by dose curve)
In short: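 Cells (2500/well) were seeded, incubated 4 hrs at 37 C, dosed with a compound series, incubated 18 hrs, loaded with CCF4 dye for 2 hrs at RT, then read for fluorescence. Data were scaled between DMSO (0%) and 10 nM T3 (100%).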

[16] = qHTS assay for small molecule antagonists of retinoid X receptor alpha signaling (AID 588546; active means well fitted inhibition curve with a large enough effect in the signal ratio, with a control signal flat, not every such curve was filed as active; the % refers to the signal ratio;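 further: cells stimulated with 9-cis-retinoic acid as agonist; on the % scale 0 is the no-effect control and ±100 the full control effect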); details: HEK293T RXRa-UAS-bla, beta-lactamase ratio, antagonist mode; measured here: W530 green channel, cytotoxicity proxy
In short: (§2)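 Beta-lactamase reporter inhibition, read as CCF4 fluorescence ratio (ex 405, em 460/530 nm) after 2 h at RT. HEK293T UAS-bla cells, 2500/well, were stimulated with 9-cis-RA at 500 or 100 nM final alongside test compound for 18 h at 37 C.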

[17] = target: Retinoic acid receptor RXR-alpha (Homo sapiens) (UniProt P19793); experiment: as above; details: HEK293T RXRa-UAS-bla, beta-lactamase ratio, antagonist mode
In short: as §2

[18] = qHTS assay for small molecule activators of the nuclear factor-kappa B (NF-kB) signaling pathway (AID 651749; active means well fitted activation curve with a large enough effect in the signal ratio; the % refers to the signal ratio; further: series mostly up to about 77 µM; % of control where 0% means no effect); details: NF-kB-bla ME-180 cells, beta-lactamase FRET ratio, 16 h; activation: stronger effect = higher value
In short: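 ME-180 cells stably carrying a beta-lactamase reporter under an NF-kB response element were exposed to compound or DMSO vehicle for 16 hr at 37C, 5% CO2. Pathway activation was read by FRET, since reporter expression disrupts FRET.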

[19] = qHTS assay for environmental chemicals that activate the Aryl hydrocarbon Receptor (AhR) signaling pathway (AID 651777); details: 1A2-DRE human hepatoma cells, luciferase, 24 h; activation: stronger effect = higher value; further: potency means the concentration at half of the fitted maximal effect; nearly all actives have a fitted effect of over 15% in size
In short: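 Concentration–response screening used 1,200 1A2-DRE cells per well, 24 hr compound exposure (37 C, 5% CO2), and One-Glo luminescence as the AhR-driven CYP1A2 reporter signal.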

[20] = target: Peroxisome proliferator-activated receptor alpha (Homo sapiens) (UniProt Q07869); experiment: qHTS assay for small molecule agonists of the peroxisome proliferator-activated receptor alpha (PPARalpha) signaling pathway (AID 651778); details: PathHunter PPARalpha complementation, chemiluminescence, 6 h; max response: stronger effect = higher value; further: % of control where 0% means no effect
In short: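 Cells plated at 2,000/well and held overnight at 37 C, 5% CO2, then compound added by pin tool for 6 hr; after PathHunter detection reagent and 60 min at room temperature, chemiluminescence from enzyme complementation was read.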

[21] = qHTS assay for small molecule agonists of the antioxidant response element (ARE) signaling pathway measured by Nrf2-dependant transcriptional activity - cell viability counter screen (AID 720653; active means well fitted curve in the direction sought with a large enough effect in the repeat runs; an effect the other way counts as inactive or inconclusive; further: on the % scale 0 is the no-effect control and ±100 the full control effect); details: ARE-bla HepG2 viability, CellTiter-Glo ATP luminescence, 16 h; max response: stronger effect = lower value
In short: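 ARE-bla HepG2 cells (2,000/well) rested 5 hrs at 37C/5% CO2, then exposed to compounds in DMSO for 16 hrs. Viability was read in the same wells as intracellular ATP by luminescence, 30 min at room temperature after reagent addition.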

[22] = qHTS assay for cell viability of HEK293 cells (AID 743288); details: ATP luminescence (CellTiter-Glo), 18 h; max response: stronger effect = lower value; further: on the % scale 0 is the no-effect control and ±100 the full control effect; nearly all actives have a fitted effect of over 50% in size
In short: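 The Tox21 protocol used parental HEK293 cells treated for 18 h at 37 C with compounds delivered by pintool; ATP-coupled luminescence after 30 min at room temperature gave viability.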

[23] = qHTS assay for cell viability of the p53RE-bla HCT-116 cell line (AID 743292); further: on the % scale 0 is the no-effect control and ±100 the full control effect; nearly all actives have a fitted effect of over 55% in size
In short: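 Compound-exposed HCT-116 (p53RE-bla) cells, 4,000 per well, were kept 16 h at 37 C following a 5 h preincubation. Cell number was estimated from total ATP by CellTiter-Glo luminescence read after 30 min at room temperature.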

[24] = target: Nuclear receptor subfamily 1 group I member 2 (Rattus norvegicus) (UniProt Q9R1A7); experiment: qHTS assay for small molecule activators of the rat pregnane X receptor (rPXR) signaling pathway (AID 651751; call rule not given here; further: 0% is about no effect); details: rPXR reporter cells, luciferase (One-Glo), 24 h
[25] = qHTS assay for small molecule activators of the human pregnane X receptor (PXR) signaling pathway (AID 720659; call rule not given here; further: 0% is about no effect)
[26] = target: Alpha-galactosidase (Coffea arabica) (UniProt Q42656); experiment: Counterscreen for Glucocerebrosidase Inhibitors: qHTS Assay for Coffee Bean alpha-Galactosidase at pH 4.5 (AID 957);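 further: series mostly up to about 77 µM; plate controls were enzyme alone for no effect and no enzyme for full effect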
In short: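 AC50 values derive from Hill-equation modeling of concentration-response data, normalized to no-enzyme and full-activity controls. The pH 4.5 citrate assay used 2 nM coffee bean enzyme and 80 uM fluorogenic substrate for 20 min.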

[27] = target: Alpha-galactosidase (Coffea arabica) (UniProt Q42656); experiment: Counterscreen for Glucocerebrosidase Inhibitors: qHTS Assay for Coffee Bean alpha-Galactosidase at pH 5.9 (AID 998);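 further: plate controls were uninhibited enzyme for no effect and no-enzyme basal signal for full effect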
In short: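 Green coffee bean enzyme (2 nM final) was incubated with compounds (0.7 nM–77 uM) and 4-methylumbelliferyl alpha-D-galactopyranoside (80 uM) in citrate buffer pH 5.9, 20 min at room temperature. High-pH stop; fluorescence 365/440 nm; AC50 from Hill fits.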

[28] = Inducers of the Endoplasmic Reticulum Stress Response (ERSR) in human glioma: Validation (AID 504836); further: 0% is about no effect
In short: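 Stably transfected U87-MG human glioma cells carrying a GRP78-based luminescent sensor were seeded at 1000 cells/well, pin-dosed with compounds and incubated 16 h. Luciferase reagent was then added, and end-point luminescence was read after 10 min at room temperature.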

Alpha-galactosidase (Coffea arabica), sequence (Q42656 whole entry, looked up): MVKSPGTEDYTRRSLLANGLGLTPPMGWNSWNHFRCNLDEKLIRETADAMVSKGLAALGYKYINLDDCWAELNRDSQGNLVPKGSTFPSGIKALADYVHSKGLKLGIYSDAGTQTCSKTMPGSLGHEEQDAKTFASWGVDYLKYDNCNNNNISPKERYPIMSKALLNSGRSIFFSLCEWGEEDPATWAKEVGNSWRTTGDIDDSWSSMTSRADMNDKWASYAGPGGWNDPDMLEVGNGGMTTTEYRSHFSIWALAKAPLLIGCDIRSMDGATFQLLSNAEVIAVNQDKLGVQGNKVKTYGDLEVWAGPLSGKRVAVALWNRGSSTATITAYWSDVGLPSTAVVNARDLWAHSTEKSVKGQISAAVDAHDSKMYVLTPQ
Ubiquitin carboxyl-terminal hydrolase 1 (Homo sapiens), sequence (O94782 whole entry, looked up): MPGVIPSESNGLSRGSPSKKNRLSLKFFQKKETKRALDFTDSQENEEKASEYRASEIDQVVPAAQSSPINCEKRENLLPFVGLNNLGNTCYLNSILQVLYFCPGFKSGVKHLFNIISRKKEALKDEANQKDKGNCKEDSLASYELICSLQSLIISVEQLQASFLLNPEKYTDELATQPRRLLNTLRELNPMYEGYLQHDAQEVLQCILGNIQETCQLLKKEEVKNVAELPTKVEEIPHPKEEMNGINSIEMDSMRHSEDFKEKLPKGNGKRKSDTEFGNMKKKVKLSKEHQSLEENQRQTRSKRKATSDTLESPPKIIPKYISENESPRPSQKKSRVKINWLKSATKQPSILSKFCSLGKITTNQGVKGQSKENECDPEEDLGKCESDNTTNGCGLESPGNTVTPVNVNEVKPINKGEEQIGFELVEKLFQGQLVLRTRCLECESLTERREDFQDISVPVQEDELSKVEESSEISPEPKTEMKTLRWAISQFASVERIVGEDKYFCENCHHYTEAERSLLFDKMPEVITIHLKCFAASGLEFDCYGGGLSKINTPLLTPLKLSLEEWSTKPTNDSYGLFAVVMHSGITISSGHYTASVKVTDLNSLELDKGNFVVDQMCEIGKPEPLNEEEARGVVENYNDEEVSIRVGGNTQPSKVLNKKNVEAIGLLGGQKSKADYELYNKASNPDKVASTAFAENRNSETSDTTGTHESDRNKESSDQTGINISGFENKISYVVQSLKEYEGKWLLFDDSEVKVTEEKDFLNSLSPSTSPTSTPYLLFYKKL
Bile acid receptor (Homo sapiens), sequence (Q96RI1 whole entry, looked up): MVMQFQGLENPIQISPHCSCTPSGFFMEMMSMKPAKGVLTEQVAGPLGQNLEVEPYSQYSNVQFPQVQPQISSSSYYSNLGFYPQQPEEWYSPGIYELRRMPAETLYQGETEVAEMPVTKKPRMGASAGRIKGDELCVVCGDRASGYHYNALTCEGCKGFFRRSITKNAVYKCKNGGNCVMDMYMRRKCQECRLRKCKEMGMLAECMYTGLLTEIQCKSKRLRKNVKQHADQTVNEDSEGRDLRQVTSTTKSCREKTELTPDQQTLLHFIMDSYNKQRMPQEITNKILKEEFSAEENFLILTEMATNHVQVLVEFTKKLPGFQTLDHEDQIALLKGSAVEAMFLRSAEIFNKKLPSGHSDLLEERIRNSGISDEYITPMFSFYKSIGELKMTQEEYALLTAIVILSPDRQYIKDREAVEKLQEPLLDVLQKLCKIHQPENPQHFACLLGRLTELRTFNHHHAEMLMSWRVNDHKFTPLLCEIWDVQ
Estrogen receptor (Homo sapiens), sequence (P03372 whole entry, looked up): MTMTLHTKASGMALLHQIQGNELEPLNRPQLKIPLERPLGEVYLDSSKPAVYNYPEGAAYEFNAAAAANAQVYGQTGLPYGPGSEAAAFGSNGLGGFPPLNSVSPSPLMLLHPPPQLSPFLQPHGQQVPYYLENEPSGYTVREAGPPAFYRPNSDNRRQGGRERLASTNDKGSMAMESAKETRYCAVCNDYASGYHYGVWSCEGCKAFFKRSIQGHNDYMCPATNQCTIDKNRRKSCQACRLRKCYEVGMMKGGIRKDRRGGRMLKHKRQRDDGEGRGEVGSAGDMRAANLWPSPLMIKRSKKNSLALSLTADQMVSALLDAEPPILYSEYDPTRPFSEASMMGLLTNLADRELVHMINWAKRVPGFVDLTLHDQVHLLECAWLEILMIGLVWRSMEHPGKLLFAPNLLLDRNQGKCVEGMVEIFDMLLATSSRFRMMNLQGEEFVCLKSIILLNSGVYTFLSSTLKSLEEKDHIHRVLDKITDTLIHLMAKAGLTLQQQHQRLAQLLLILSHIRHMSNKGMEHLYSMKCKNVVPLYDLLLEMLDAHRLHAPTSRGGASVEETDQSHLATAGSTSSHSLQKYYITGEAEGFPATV
Retinoic acid receptor RXR-alpha (Homo sapiens), sequence (P19793 whole entry, looked up): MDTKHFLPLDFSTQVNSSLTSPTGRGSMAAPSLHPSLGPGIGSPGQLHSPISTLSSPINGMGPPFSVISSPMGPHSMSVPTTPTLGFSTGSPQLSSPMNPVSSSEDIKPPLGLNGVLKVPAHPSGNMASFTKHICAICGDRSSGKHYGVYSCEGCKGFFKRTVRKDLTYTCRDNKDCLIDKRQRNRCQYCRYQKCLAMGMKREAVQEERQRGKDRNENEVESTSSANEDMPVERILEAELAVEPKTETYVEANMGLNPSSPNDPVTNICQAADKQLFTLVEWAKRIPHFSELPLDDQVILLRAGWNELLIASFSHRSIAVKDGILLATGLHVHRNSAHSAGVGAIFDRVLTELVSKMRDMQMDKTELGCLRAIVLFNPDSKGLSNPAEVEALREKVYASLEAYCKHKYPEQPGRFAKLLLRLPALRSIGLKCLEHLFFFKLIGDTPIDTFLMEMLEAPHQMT
Thyroid hormone receptor beta (Homo sapiens), sequence (P10828 whole entry, looked up): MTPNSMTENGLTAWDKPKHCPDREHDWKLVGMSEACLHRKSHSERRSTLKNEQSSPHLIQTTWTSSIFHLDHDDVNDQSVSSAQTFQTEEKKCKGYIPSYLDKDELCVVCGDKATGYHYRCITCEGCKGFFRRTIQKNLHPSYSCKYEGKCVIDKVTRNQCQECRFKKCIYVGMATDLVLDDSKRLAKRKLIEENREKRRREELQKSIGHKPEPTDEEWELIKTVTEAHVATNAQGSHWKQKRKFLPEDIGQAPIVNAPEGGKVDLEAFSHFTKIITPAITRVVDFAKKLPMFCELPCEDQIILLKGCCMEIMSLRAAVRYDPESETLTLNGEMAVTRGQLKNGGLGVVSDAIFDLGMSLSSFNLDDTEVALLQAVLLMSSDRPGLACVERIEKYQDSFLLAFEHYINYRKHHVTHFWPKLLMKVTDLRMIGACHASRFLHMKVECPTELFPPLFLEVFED
Cytochrome P450 3A4 (Homo sapiens), sequence (P08684 whole entry, looked up): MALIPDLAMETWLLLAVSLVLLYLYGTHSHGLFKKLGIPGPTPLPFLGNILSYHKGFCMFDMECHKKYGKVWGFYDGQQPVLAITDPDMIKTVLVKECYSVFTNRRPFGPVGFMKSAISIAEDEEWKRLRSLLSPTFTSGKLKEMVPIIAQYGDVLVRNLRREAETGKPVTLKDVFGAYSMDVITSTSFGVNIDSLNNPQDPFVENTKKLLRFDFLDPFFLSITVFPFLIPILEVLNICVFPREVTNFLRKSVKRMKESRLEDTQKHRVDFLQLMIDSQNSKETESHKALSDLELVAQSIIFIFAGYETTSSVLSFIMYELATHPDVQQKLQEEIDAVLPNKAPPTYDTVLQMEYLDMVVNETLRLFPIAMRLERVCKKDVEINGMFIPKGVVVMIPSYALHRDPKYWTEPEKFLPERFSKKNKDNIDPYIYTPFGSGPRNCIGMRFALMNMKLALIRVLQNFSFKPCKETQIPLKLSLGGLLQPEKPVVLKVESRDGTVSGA
Peroxisome proliferator-activated receptor alpha (Homo sapiens), sequence (Q07869 whole entry, looked up): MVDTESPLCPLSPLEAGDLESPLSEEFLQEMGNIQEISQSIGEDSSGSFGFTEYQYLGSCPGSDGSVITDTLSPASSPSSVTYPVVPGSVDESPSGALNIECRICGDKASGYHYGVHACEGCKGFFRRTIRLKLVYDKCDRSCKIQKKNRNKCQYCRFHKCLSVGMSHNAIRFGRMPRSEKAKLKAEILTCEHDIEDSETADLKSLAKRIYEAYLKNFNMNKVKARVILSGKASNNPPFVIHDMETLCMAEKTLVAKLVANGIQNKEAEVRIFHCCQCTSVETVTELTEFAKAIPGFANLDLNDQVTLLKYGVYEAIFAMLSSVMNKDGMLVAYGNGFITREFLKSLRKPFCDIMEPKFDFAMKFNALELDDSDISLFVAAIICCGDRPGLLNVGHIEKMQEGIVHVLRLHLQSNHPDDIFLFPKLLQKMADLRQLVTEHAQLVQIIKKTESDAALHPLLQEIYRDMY
Vitamin D3 receptor (Homo sapiens), sequence (P11473 whole entry, looked up): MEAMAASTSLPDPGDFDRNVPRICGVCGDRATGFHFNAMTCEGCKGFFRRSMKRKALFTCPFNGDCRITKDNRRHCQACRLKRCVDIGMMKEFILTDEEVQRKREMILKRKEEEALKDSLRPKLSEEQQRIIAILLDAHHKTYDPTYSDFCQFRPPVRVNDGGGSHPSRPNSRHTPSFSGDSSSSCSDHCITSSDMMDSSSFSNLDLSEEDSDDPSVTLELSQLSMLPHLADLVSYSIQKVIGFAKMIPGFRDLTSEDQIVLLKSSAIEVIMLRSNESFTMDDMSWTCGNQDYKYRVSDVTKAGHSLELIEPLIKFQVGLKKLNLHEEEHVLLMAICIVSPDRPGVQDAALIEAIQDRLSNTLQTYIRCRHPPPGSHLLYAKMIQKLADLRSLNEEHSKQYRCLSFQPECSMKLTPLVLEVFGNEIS
Nuclear receptor subfamily 1 group I member 2 (Rattus norvegicus), sequence (Q9R1A7 whole entry, looked up): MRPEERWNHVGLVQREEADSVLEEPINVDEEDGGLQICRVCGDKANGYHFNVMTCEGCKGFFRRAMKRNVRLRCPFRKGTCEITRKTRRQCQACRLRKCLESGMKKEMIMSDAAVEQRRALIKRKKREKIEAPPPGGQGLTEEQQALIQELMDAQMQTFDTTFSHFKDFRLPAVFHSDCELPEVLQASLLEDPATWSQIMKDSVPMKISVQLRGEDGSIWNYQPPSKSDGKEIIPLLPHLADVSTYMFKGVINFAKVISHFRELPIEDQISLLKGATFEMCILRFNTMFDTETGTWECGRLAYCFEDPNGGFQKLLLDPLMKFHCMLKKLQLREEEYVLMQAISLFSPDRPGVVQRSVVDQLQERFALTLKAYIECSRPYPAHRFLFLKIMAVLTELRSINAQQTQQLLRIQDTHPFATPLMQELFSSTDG

O=C(NC(=O)c1c(F)cccc1F)Nc1ccc(Cl)cc1
-10.4%: max response [16]
inactive: Potency [1] | Potency [2] | outcome [3] | Potency [4] | Potency [5] | Potency [6] | Potency [7] | activation [8] 1.72% | Potency [10] | Potency [11] | outcome [12] | Potency [15] | max response [17] -3.02% | activation [18] 0.393% | max response [20] -1.48% | max response [21] -7.3% | max response [22] -0.376% | Potency [23] | max response [24] 11% | outcome [25]
-32.8%: max response [9]
active: Potency [14] 15.8 µM | Potency [19] 2.51 µM
-17.2%: max response [13]

CC(C)(C)c1cc(/C=C(\C#N)C(N)=S)cc(C(C)(C)C)c1O
inactive: outcome [26] | outcome [27] | outcome [28]

NC[C@@H]1O[C@H](OC2[C@@H](CO)O[C@@H](OC3[C@H](O)[C@H](N)C[C@H](N)[C@H]3OC3O[C@H](CO)[C@@H](O)[C@H](O)[C@@H]3N)[C@H]2O)C(N)[C@H](O)[C@@H]1O (some centres not stated)
inactive: Potency [4]

CC(=O)N1CCN(c2ccc(OC[C@@H]3CO[C@@](Cn4ccnc4)(c4ccc(Cl)cc4Cl)O3)cc2)CC1
inactive: Potency [4]

C[N+]12CCC(CC1)[C@@H](OC(=O)C(O)(c1ccccc1)c1ccccc1)C2
inactive: Potency [4]

COc1ccccc1N1CCN(CCCCNS(=O)(=O)c2cccc3c(N(C)C)cccc23)CC1
inactive: outcome [26] | outcome [27] | outcome [28]

CCCCCCCC/C=C\CCCCCCCC(=O)NCCc1ccc(O)c(O)c1
inactive: outcome [26] | outcome [27] | outcome [28]
